PLK1 PBD block: qHTS for Inhibitors of PLK1-PDB (polo-like kinase 1 - polo-box domain): Primary Screen | 2.8% of 360,000 active | Plk1 PBD binding of FITC phosphopeptide, fluorescence polarization | Potency, µM, without a hit: max response, negative = inhibition, actives largely listed as inhibitors | Serine/threonine-protein kinase PLK1 (Homo sapiens), P53350; note: series mostly up to about 57 µM; nearly all actives have a fitted effect of over 65% in size
TrxR1 substrate: qHTS Assay for Substrates of Mammalian Selenoprotein Thioredoxin Reductase 1 (TrxR1): qHTS | 0.01% of 390,000 active | Thioredoxin reductase 1, cytoplasmic (Rattus norvegicus), O89049 | purified TrxR1 substrate turnover, NADPH consumption readout | Potency, µM (series often up to 114 µM), for inactives: top-dose activity change, negative = substrate turnover; note: nearly all actives have a fitted effect of over 50% in size
Target sequence (O89049 whole entry, looked up): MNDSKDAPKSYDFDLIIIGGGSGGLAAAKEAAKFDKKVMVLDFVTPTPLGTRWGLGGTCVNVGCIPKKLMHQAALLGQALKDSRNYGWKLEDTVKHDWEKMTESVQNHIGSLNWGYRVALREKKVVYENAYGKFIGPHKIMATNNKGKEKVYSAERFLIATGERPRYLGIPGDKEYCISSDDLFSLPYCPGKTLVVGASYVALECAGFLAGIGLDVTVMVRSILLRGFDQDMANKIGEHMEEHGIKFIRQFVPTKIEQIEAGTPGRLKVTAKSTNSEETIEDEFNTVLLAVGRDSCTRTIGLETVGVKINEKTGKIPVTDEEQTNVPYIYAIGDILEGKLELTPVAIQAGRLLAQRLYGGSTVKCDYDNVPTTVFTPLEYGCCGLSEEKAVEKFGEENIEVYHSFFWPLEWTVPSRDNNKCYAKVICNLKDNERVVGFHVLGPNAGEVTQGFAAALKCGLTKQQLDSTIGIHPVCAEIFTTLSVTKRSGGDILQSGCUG
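Rat TrxR1, dispensed at 90 nM, was prereduced with 400 uM NADPH (final) for 5 min at ~22 deg C, then incubated with compound 15 min before 400 uM selenite. A first-read NADPH fluorescence drop versus no-compound background flagged substrates.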
VDR inhibitor: Inhibitors of the vitamin D receptor (VDR): qHTS. Vitamin D3 receptor (Homo sapiens), P11473. VDR-SRC2-3 peptide fluorescence polarization, 2 h. Potency, µM, for the others: max response, negative = inhibition, hits mostly inhibitors. 0.93% of 400,000 active. AID 504847, 2011
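The screen uses fluorescence polarization to detect compounds that interfere with recruitment of the SRC2-3 coactivator peptide to VDR; plates are read after 2 h at room temperature.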
TrxR1 inh: qHTS Assay for Inhibitors of Mammalian Selenoprotein Thioredoxin Reductase 1 (TrxR1): qHTS | Potency, µM (top dose mostly 114 µM), inactives show at the top dose activity change, negative = inhibition, most hits filed as inhibitors | recombinant rTrxR1, NADPH fluorescence consumption, selenite substrate | Thioredoxin reductase 1, cytoplasmic (Rattus norvegicus), O89049 | 1% of 390,000 active | AID 588453, 2011; note: nearly all actives have a fitted effect of over 65% in size
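Rat TrxR1 (90 nM in the dispensed reagent) was pre-reduced with 400 uM NADPH for 5 min at room temperature, then incubated with compound for 15 min. After 400 uM selenite was added, NADPH fluorescence (Ex 340/Em 450 nm) was followed for 8 min.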
IDH1 R132H inh: qHTS for Inhibitors of mutant isocitrate dehydrogenase 1 (IDH1): qHTS | IDH1-R132H enzyme, NADPH consumption, diaphorase/resazurin fluorescence | AID 602179, 2012 | 0.093% of 390,000 active | Potency, µM (titrated, usually from 76.6 µM), for inactives: at the top dose activity change, negative = inhibition, actives largely listed as inhibitors | Isocitrate dehydrogenase [NADP] cytoplasmic (Homo sapiens), O75874; note: nearly all actives have a fitted effect of over 65% in size
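IDH1-R132H (0.5 ug/mL dispensed) in pH 7.5 Tris buffer was preincubated 30 min with compound, then given a substrate mix of 0.016 mM NADPH and 2 mM alpha-KG for 80 min at room temperature; remaining NADPH was read by diaphorase/resazurin fluorescence.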
Sfp inh: qHTS Assay for Inhibitors of Bacillus subtilis Sfp phosphopantetheinyl transferase (PPTase); AID 1490, 2009; 4'-phosphopantetheinyl transferase ffp (Bacillus subtilis), Q9F4F7; Potency, µM, for inactives: largest response in the series, negative = inhibition, usual class: inhibitors; Biochemical Sfp PPTase activity, qHTS; 3.5% of 310,000 active;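 note: the enzyme is Sfp with the accession as filed and its product quenches rhodamine fluorescence; 0% = enzyme reaction without inhibitor and -100% = no enzyme wells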
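Buffer: 50 mM Hepes-Na pH 7.6, 10 mM MgCl2, 0.01% Nonidet P-40, 0.01% BSA. Enzyme 15 nM, pre-exposed to compound 15 min; substrates then added and fluorescence change tracked over 30 min.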
* = called active by the depositor; ? = inconclusive; · = no result given; ! = repeats disagree; [ ] = remark or other dose. A selection: hits, their analogues and other compounds. The true share with any hit is near 5.2%. Calls come from the whole dose curve; as a rule, active = well fitted curve in the direction sought with a large enough effect; inconclusive = small, poorly fitted or top-dose-only effect, or another doubt; inactive = no such curve, though single readings can be large; an effect the other way counts as inactive or inconclusive. Unless noted, % is set by controls: 0 for no effect and ±100 for the full control effect; potency is the fitted concentration of half-maximal effect.

SMILES	PLK1 PBD block	TrxR1 substrate	VDR inhibitor	TrxR1 inh	IDH1 R132H inh	Sfp inh
O=C(O)c1cccc(N2C(=O)C3CC=CCC3C2=O)c1 (stereo not drawn)	-5.7%	7.3%	9.8%	15.6%	0.0%	16.0%
CC1(C)CC(=O)C(Sc2nnc(-c3ccc(O)cc3)n2CC2CCCO2)C(=O)C1 (stereo not drawn)	-7.1%	8.2%	-0.3%	3.1%	1.7%	44.7µM*
C[C@]12CCC(=O)C=C1CCC1C2C(O)C[C@]2(C)C1CC[C@]2(O)C(=O)CO (stereo partly drawn)	·	·	-0.2%	·	·	14.3%
CCCCSc1ncc(C(=O)OCC)c(N)n1	9.47µM*	-7.5%	-24.9%	-1.4%	5.9%	11.8%
CN(C)CCCOc1ccc2c(c1)Sc1ccccc1CC2=O	-16.5%	-8.6%	-2.3%	-6.1%	1.1%	22.4µM*
Cc1cc(C)c(SSc2nnnn2-c2ccccc2)c(C)c1	2.99µM*	·	·	·	6.8%	·
CCN(CC)CCOC(=O)C1(c2ccc(OC)c(OC)c2)CCCC1	2.6%	0.6%	8.6%	3.7%	0.0%	79.4µM*
COC(=O)c1c(NC(=O)Cc2coc3ccc(C(C)C)cc23)sc2c1CCC2	·	-3.4%	15.4%	0.7%	12.5%	·
Cc1ccc(NC(=O)CCCN2C(=O)c3cccc4cccc(c34)C2=O)cc1	26.7µM*	9.3%[57.1 µM]	-22.2%	16.7%[57.1 µM]	10.6%	-23.7%
CC(C)(C)NC(=S)NCc1ccco1	-7.3%	-8.0%	8.3%	-18.5%	8.8%	3.55µM*
Cc1cc(C)c(-c2csc(Cc3nc(-c4cc5ccccc5oc4=O)cs3)n2)cc1C	26.7µM*	8.4%	?	-4.0%	-0.4%	9.9%
COc1ccc(/C=C/C(=O)Nc2cc(C)on2)cc1	29.9µM*	-7.9%	?	-7.2%	-1.7%	-13.9%
O=c1[nH]c(CSc2nnc3ccccn23)nc2ccccc12	-4.5%	-3.9%	4.1%	-8.7%	8.1%	2.2%
CO/N=C(\C(=O)N[C@@H]1C(=O)N2C(C(=O)O)=C(COC(N)=O)CS[C@H]12)c1ccco1	-24.4%	4.4%	-26.5%	?	15.8%	-11.2%
NCCn1c(=O)c(CCc2ccccc2)nc2cncnc21	·	·	-13.9%	·	·	-27.8%
Cc1cccc(OCC(=O)N/N=C2/SCC(=O)N2Cc2ccco2)c1	10.6µM*	-3.0%	-28.9%	4.9%[57.1 µM]	0.4%	4.3%
Cc1ccc(NS(=O)(=O)c2cc(NC(=O)c3ccc4c(c3)NC(=O)CS4)ccc2Cl)c(C)c1	5.97µM*	-3.9%	-22.9%	-3.4%	-1.7%	15.8µM*
CCOC(=O)c1c(C)[nH]c(C=Nc2ccccc2)c1O	·	·	·	·	·	39.8µM*
O=C(COC(=O)CSc1cc(Cl)ccc1Cl)NCc1ccc2c(c1)OCO2	26.7µM*	-0.3%	-18.2%	22.0%	-3.6%	3.9%
O=c1[nH]c2ccsc2c(=O)n1CCO	-9.1%	4.3%	-11.4%	33.5%	4.8%	9.8%
COc1cc(C)c(S(=O)(=O)n2c([N+](=O)[O-])cnc2C)cc1C	-19.7%	6.6%[57.1 µM]	-20.9%	7.2%[57.1 µM]	0.4%	12.6%
C1=C/C(=C2/C=Cc3ccccc32)c2ccccc2N1	·	-5.9%	·	3.4%	·	·
COc1ccc(S(=O)(=O)N2CCN(c3ccc(C)cc3C)CC2)cc1OC	23.8µM*	0.9%[57.1 µM]	-26.9%	14.2%[57.1 µM]	-3.8%	-2.0%
COc1ccc(-n2c(Cc3ccccc3)nnc2SCc2ccc([N+](=O)[O-])cc2)cc1	26.7µM*	3.0%	-9.6%	17.1%	-2.2%	-15.3%
O=[N+]([O-])c1ccc(CSc2ncnc3c2ncn3C2OC(CO)C(O)C2O)cc1 (stereo not drawn)	·	·	·	·	·	6.2%
SMILES	PLK1 PBD block	TrxR1 substrate	VDR inhibitor	TrxR1 inh	IDH1 R132H inh	Sfp inh
COc1ccc(Cl)cc1NC(=O)c1cnc(SC)nc1-c1ccccc1	·	3.5%	4.9%	5.9%	4.0%	·
CSc1ncccc1C(=O)NNc1cc(Cl)ccc1Cl	-12.3%	4.1%	6.6%	1.1%	-3.6%	-2.3%
COc1ccc(-c2nnc3n2N=C(c2ccc(OC)c(OC)c2)CS3)cc1	·	·	·	·	·	-13.8%
COC(=O)C1=C(C(=O)OC)[C@@H]2N(Cc3ccccc3)c3ccccc3[C@@]23C[C@@H](C(=O)OC)N(S(=O)(=O)c2cccs2)C3=N1	·	·	·	·	·	-13.7%
COC(=O)C1=C(C)Nc2[nH]c(=S)[nH]c(=O)c2C1c1ccc(OC)cc1 (stereo not drawn)	?	-7.0%	-3.3%	-29.6%	-3.1%	39.8µM*
c1ccc(COc2ccc(-c3cc4nc(NCCCn5ccnc5)ccn4n3)cc2)cc1	-10.3%	·	·	·	·	·
CCCN1CCC(C)(C(=O)Nc2cccc(OC(C)C)c2)C1 (stereo not drawn)	-0.4%	·	·	·	·	·
CC(=O)Nc1ccc(-c2nc3ccc(NC(C)=O)cc3o2)cc1	0.0%	467.8%	11.6%	50.1µM*	-13.2%	23.7%
COc1ccc(/C=N/N2C(C)CCCC2C)cc1OC (stereo not drawn)	6.4%	-14.4%[57.1 µM]	-0.2%	21.3%[57.1 µM]	5.8%	5.9%
COc1cc(-c2ncc3ccccn23)cc(OC)c1OC	-12.1%	27.6%	7.3%	-20.5%	5.8%	50.1µM*
Cc1ccc(NC(=O)c2ccc(-n3cccn3)c([N+](=O)[O-])c2)cc1	-10.9%	-3.7%	-24.9%	-27.9%	19.1%	9.0%
O=[N+]([O-])c1cc([N+](=O)[O-])c2cc3ccccc3nc2c1	0.423µM*	4.1%	?	44.7µM*	5.8%	-5.9%
O=C(C=Cc1ccco1)c1ccco1	-9.4%	12.7%[57.1 µM]	-6.7%	14.1µM*	0.0%	·
O=C(O)C1C2CCC(CC2)C1C(=O)N1CCN(Cc2ccc(F)cc2)CC1 (stereo not drawn)	-6.4%	3.7%	-9.5%	-6.3%	0.0%	35.5µM*
Cc1ccc(-n2c(C)c([N+](=O)[O-])c3ccc(O)cc32)cc1	·	·	·	·	·	17.8µM*
CC(=O)N[C@@H](Cc1c[nH]c2ccccc12)C(=O)O	·	·	7.3%	·	·	10.3%
S=c1nc[nH]c2c1cnn2-c1ccccc1	-2.2%	3.6%	-5.7%	2.6%	-1.5%	17.8µM*
CC(=O)NC(CC(=O)O)C(=O)NC(CCC(=O)O)C(=O)O (stereo not drawn)	·	·	-0.5%	·	·	11.6%
CC1(CCc2ccccc2)NC(=O)N(CC(=O)O)C1=O (stereo not drawn)	23.8µM*	1.0%	?	8.3%	-3.2%	17.5%

Source: PubChem BioAssay
